In publication PMC7862700, “An all-to-all approach to the identification of sequence-specific readers for epigenetic DNA modifications on cytosine”:

The sequences below were run against ELF4 (Homo sapiens, UniProt Q99607 1-663) (assay: DAPPL (digital affinity profiling via proximity ligation, sequencing); 10 mM Tris-HCl pH 7.5, 50 mM NaCl, 1 mM DTT, 4% glycerol, room temperature, 30 min; GST-TFs on glutathione beads, 16-mer random dsDNA library, 0.1% formaldehyde crosslink after washing; high values mean tight binding). Conditions: protein: recombinant; tags: N-terminal GST; dsDNA, one strand shown.
In short: (§1)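 Beads coated with glutathione captured GST-fused human transcription factors that had been expressed in yeast, and the factors were then given DNA barcodes and pooled with a tag-only sample. The pools were incubated with 200 nmole of a random double-stranded 16-mer DNA library in Tris/NaCl/DTT/glycerol buffer for 30 min at room temperature, washed, crosslinked with 0.1% formaldehyde and proximity-ligated with BsaI/T4 ligase at 37 °C for 1 h. PCR amplification and Illumina NextSeq500 sequencing came last. Binding signal is each hexamer's read frequency for a factor divided by its frequency for the tag-only sample.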

Sequence of ELF4 (Q99607 whole entry, the tested form may be a part): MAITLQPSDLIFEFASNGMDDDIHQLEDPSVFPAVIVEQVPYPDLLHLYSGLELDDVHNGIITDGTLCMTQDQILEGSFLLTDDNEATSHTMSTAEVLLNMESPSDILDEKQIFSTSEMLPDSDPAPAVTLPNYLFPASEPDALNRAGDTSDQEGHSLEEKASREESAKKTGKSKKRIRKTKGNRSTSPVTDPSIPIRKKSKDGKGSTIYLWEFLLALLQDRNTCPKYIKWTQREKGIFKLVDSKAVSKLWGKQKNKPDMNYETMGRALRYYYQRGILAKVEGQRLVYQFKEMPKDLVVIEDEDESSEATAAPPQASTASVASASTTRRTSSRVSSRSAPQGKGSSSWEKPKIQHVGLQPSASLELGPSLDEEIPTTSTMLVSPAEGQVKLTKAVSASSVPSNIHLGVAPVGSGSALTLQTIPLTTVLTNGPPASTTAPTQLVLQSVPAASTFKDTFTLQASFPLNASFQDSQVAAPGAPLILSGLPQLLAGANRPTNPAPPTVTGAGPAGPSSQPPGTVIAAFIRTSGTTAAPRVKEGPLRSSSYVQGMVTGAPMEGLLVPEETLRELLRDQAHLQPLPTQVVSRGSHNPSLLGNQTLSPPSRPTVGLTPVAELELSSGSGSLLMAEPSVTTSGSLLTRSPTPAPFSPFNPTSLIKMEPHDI

Going from AATAGT to CCAATC, the binding signal rises from 1.18 fold enrichment (6-mer frequency, TF over GST control) to 1.19 fold enrichment (6-mer frequency, TF over GST control).

Going from GTATCC to ACAATT, the binding signal falls from 1.85 fold enrichment (6-mer frequency, TF over GST control) to 1.25 fold enrichment (6-mer frequency, TF over GST control).

Compared with TTCTTT, TAAAAC is lower in binding signal: 1.28 fold enrichment (6-mer frequency, TF over GST control) for the first, 1.16 fold enrichment (6-mer frequency, TF over GST control) for the second.

Going from TCCTTC to TTCGTA, the binding signal falls from 2.08 fold enrichment (6-mer frequency, TF over GST control) to 1.39 fold enrichment (6-mer frequency, TF over GST control).

Compared with TAGCTA, TATTTG is higher in binding signal: 1.28 fold enrichment (6-mer frequency, TF over GST control) for the first, 1.3 fold enrichment (6-mer frequency, TF over GST control) for the second.

What follows are sequences tested against T1, ELK4 (Homo sapiens, UniProt P28324-2 1-405) in the same assay as above. Conditions: protein: recombinant; tags: N-terminal GST; dsDNA, one strand shown.
T1 sequence: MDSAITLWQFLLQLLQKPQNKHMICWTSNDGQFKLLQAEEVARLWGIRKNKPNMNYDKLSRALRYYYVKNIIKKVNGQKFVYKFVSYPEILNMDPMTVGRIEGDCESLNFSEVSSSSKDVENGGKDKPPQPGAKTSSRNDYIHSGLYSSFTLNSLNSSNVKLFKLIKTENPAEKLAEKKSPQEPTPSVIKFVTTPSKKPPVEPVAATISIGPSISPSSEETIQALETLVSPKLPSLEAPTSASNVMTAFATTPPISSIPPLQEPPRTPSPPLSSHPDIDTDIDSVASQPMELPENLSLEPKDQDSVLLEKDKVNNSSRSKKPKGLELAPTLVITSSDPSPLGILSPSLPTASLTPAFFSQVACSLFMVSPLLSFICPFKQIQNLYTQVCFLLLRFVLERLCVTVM
In short: as §1

First: ATTGAT
Second: CATCTA
The binding signal of the first is higher: 1.38 fold enrichment (6-mer frequency, TF over GST control) for the first, 1.33 fold enrichment (6-mer frequency, TF over GST control) for the second.

Compared with CTGATT, CGAATA is higher in binding signal: 1.09 fold enrichment (6-mer frequency, TF over GST control) for the first, 1.25 fold enrichment (6-mer frequency, TF over GST control) for the second.

First: AAGAAA
Second: AGTATT
The binding signal of the first is higher: 1.18 fold enrichment (6-mer frequency, TF over GST control) for the first, 1.17 fold enrichment (6-mer frequency, TF over GST control) for the second.

First: TAAATG
Second: TTTTGT
The binding signal of the first is higher: 1.39 fold enrichment (6-mer frequency, TF over GST control) for the first, 1.36 fold enrichment (6-mer frequency, TF over GST control) for the second.

Going from TCTGCT to TTGAAA, the binding signal falls from 1.57 fold enrichment (6-mer frequency, TF over GST control) to 1.18 fold enrichment (6-mer frequency, TF over GST control).

Compared with ACAATA, CCTAAG is higher in binding signal: 1.22 fold enrichment (6-mer frequency, TF over GST control) for the first, 1.27 fold enrichment (6-mer frequency, TF over GST control) for the second.

Going from CTCAAT to TACATA, the binding signal falls from 1.3 fold enrichment (6-mer frequency, TF over GST control) to 1.22 fold enrichment (6-mer frequency, TF over GST control).

First: TATTTT
Second: TTAATG
The binding signal of the first is higher: 1.49 fold enrichment (6-mer frequency, TF over GST control) for the first, 1.21 fold enrichment (6-mer frequency, TF over GST control) for the second.

First: ATCGAT
Second: TCCATT
The binding signal of the first is lower: 1.23 fold enrichment (6-mer frequency, TF over GST control) for the first, 1.37 fold enrichment (6-mer frequency, TF over GST control) for the second.

Going from CGTTAA to TCTAGC, the binding signal rises from 1.07 fold enrichment (6-mer frequency, TF over GST control) to 1.39 fold enrichment (6-mer frequency, TF over GST control).

Going from ATGCTA to TTATGT, the binding signal rises from 1.32 fold enrichment (6-mer frequency, TF over GST control) to 1.38 fold enrichment (6-mer frequency, TF over GST control).

Going from TCTTGA to ATGCTT, the binding signal rises from 1.4 fold enrichment (6-mer frequency, TF over GST control) to 1.45 fold enrichment (6-mer frequency, TF over GST control).

Compared with CATCCT, ACTGAT is lower in binding signal: 1.51 fold enrichment (6-mer frequency, TF over GST control) for the first, 1.34 fold enrichment (6-mer frequency, TF over GST control) for the second.

Compared with TTACTC, TTGCCC is higher in binding signal: 1.34 fold enrichment (6-mer frequency, TF over GST control) for the first, 1.42 fold enrichment (6-mer frequency, TF over GST control) for the second.

ACGTCC and AATGTT are the same in binding signal: 1.46 fold enrichment (6-mer frequency, TF over GST control) for the first, 1.46 fold enrichment (6-mer frequency, TF over GST control) for the second.

Compared with AATAGT, CCAATC is lower in binding signal: 1.46 fold enrichment (6-mer frequency, TF over GST control) for the first, 1.18 fold enrichment (6-mer frequency, TF over GST control) for the second.

Going from GTATCC to ACAATT, the binding signal falls from 1.74 fold enrichment (6-mer frequency, TF over GST control) to 1.26 fold enrichment (6-mer frequency, TF over GST control).

Compared with TTCTTT, TAAAAC is lower in binding signal: 1.25 fold enrichment (6-mer frequency, TF over GST control) for the first, 1.15 fold enrichment (6-mer frequency, TF over GST control) for the second.

First: TCCTTC
Second: TTCGTA
The binding signal of the first is higher: 2.04 fold enrichment (6-mer frequency, TF over GST control) for the first, 1.21 fold enrichment (6-mer frequency, TF over GST control) for the second.

Going from TAGCTA to TATTTG, the binding signal falls from 1.3 fold enrichment (6-mer frequency, TF over GST control) to 1.26 fold enrichment (6-mer frequency, TF over GST control).
